Data as given in PubChem BioAssay (EPA / NIEHS).
Results filed as inconclusive are left out. Activity calls are given as the source filed them. How the source made its calls, unless noted: active means hit-call score of the fitted dose curve at least 0.9, where 1 is the maximum; inactive means score below 0.9.

How the values were obtained:
[1] = biological target: human RAR-related Orphan Receptor beta (RORb), RORB (gene 6096) (UniProt Q92753); experiment: ATG_RORb_TRANS: Attagene TRANS-FACTORIAL HepG2 Assay for human RAR-related Orphan Receptor beta (RORb) (AID 2283010; active means hit-call score of the fitted dose curve at least 0.9, where 1 is the maximum)
In short: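 HepG2, transient MRTU transfection (GAL4-UAS reporters, exogenous NR-Gal4 chimeras); 24 h compound exposure; total RNA → RT-PCR → 6-FAM primer extension → HpaI digest → CE fluorescence. Positive direction vs DMSO baseline.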

[2] = read-out: E-selectin (Homo sapiens) (UniProt P16581); experiment: BSK_3C_Eselectin: BioMAP Diversity Plus: 3C Assay for Eselectin Biomarker Activity (AID 2283015); conditions: primary human endothelial cells (HUVEC); actives raise or lower the signal
In short: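 Human vascular endothelium from umbilical vein is exposed to test chemicals for 24 h. E-selectin levels are read by ELISA and compared with DMSO controls.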

[3] = read-out: Interleukin-1 alpha (IL1a), IL1A (gene 3552); experiment: BSK_BE3C_IL1a: BioMAP Diversity Plus: BE3C Assay for Interleukin-1 alpha (IL1a) Biomarker Activity (AID 2283016); conditions: primary human bronchial epithelial cells; actives raise or lower the signal
In short: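 ELISA read-out of IL-1a from human lung bronchial epithelial primary cells, 24 h post-dose. Gain or loss of signal fitted relative to DMSO negative control.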

[4] = read-out: Monocyte Chemoattractant Protein-1 (MCP1), CCL2 (gene 6347); experiment: BSK_3C_MCP1: BioMAP Diversity Plus: 3C Assay for Monocyte Chemoattractant Protein-1 (MCP1) Biomarker Activity (AID 2283017); conditions: primary human endothelial cells (HUVEC); actives raise or lower the signal
In short: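 Endothelial cells from human umbilical vein are dosed with chemical, cultured 24 h, then assayed for MCP-1 by ELISA; both increases and decreases are modelled against DMSO controls.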

[5] = read-out: Monocyte Chemoattractant Protein-1 (MCP1), CCL2 (gene 6347); experiment: BSK_4H_MCP1: BioMAP Diversity Plus: 4H Assay for Monocyte Chemoattractant Protein-1 (MCP1) Biomarker Activity (AID 2283018); conditions: primary human endothelial cells (HUVEC); actives raise or lower the signal
In short: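 HUVEC primary cells, 24 h post-dose, MCP-1 by ELISA. Gain or loss of signal fitted bidirectionally vs DMSO baseline. Cytotoxicity: SRB stain (0.1% after 10% TCA fixation), read 560 nm, parallel cultures.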

[6] = read-out: Human Leukocyte Antigen - DR isotype (HLADR), HLA-DRA (gene 3122); experiment: BSK_3C_HLADR: BioMAP Diversity Plus: 3C Assay for Human Leukocyte Antigen - DR isotype (HLADR) Biomarker Activity (AID 2283019); conditions: primary human endothelial cells (HUVEC); actives raise or lower the signal
In short: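 Endothelial cells from human umbilical vein are treated with test chemical; after 24 h, HLA-DR levels are measured by ELISA. Data are fitted in both directions using DMSO as the baseline.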

[7] = read-out: Interleukin-8 (IL8), CXCL8 (gene 3576); experiment: BSK_3C_IL8: BioMAP Diversity Plus: 3C Assay for Interleukin-8 (IL8) Biomarker Activity (AID 2283020); conditions: primary human endothelial cells (HUVEC); actives raise or lower the signal
In short: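 HUVEC, 3C stimulation; 24 h compound exposure; IL-8 read by ELISA; gain or loss of signal fitted relative to DMSO control.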

[8] = read-out: Monokine induced gamma interferon (MIG), CXCL9 (gene 4283); experiment: BSK_3C_MIG: BioMAP Diversity Plus: 3C Assay for Monokine induced gamma interferon (MIG) Biomarker Activity (AID 2283021); conditions: primary human endothelial cells (HUVEC); actives raise or lower the signal
In short: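 HUVEC, 3C system; 24 h chemical exposure; MIG by ELISA; bidirectional fit vs DMSO baseline.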

[9] = biological target: human Vitamin D Receptor (VDR), VDR (gene 7421) (UniProt P11473); experiment: ATG_VDR_TRANS: Attagene TRANS-FACTORIAL HepG2 Assay for human Vitamin D Receptor (VDR) (AID 2283022; active means hit-call score of the fitted dose curve at least 0.9, where 1 is the maximum)
In short: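 Fluorescence of labelled reporter cDNA fragments, resolved by capillary electrophoresis, gives mRNA induction after 24 h treatment of HepG2 cells carrying transfected Gal4-fusion reporter units. Activity is fitted in the positive direction with DMSO as baseline.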

[10] = BSK_3C_SRB: Viability Assessment in the BioMAP Diversity Plus: 3C Assay (AID 2283023); conditions: primary human endothelial cells (HUVEC);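 further: cells read 24 h after compound dosing; fitted both ways against DMSO so a hit may be signal rise or drop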
In short: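 Cells were dosed with chemical, cultured 24 h, fixed with 10% TCA, stained with 0.1% SRB and read at 560 nm. Human umbilical vein endothelium was used; DMSO served as negative control and baseline.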

[11] = read-out: Matrix Metallopeptidase 1 (MMP1), MMP1 (gene 4312); experiment: BSK_BE3C_MMP1: BioMAP Diversity Plus: BE3C Assay for Matrix Metallopeptidase 1 (MMP1) Biomarker Activity (AID 2283024); conditions: primary human bronchial epithelial cells; actives raise or lower the signal
In short: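 ELISA read-out of MMP1 in human lung bronchial epithelial primary cultures, 24 h post-dose; bidirectional curve fit vs DMSO baseline, gain or loss of signal scored.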

[12] = BSK_3C_Vis: BioMAP Diversity Plus: 3C Assay for Morphology Visualization (AID 2283025); conditions: primary human endothelial cells (HUVEC);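 further: fitted both ways so gain or loss versus DMSO counts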;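 on AC50: light microscopy image of cell morphology used as background control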
In short: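 HUVEC, 3C system; light microscopy of morphology at 24 h post-dose. Bidirectional fit vs DMSO baseline. Secondary readout, background-control function.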

[13] = read-out: Pselectin, SELP (gene 6403); experiment: BSK_4H_Pselectin: BioMAP Diversity Plus: 4H Assay for Pselectin Biomarker Activity (AID 2283026); conditions: primary human endothelial cells (HUVEC); actives raise or lower the signal
In short: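 HUVEC, 24 h chemical exposure; P-selectin read by ELISA. Bidirectional curve fit vs DMSO baseline; gain or loss of signal scored.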

[14] = BSK_4H_SRB: Viability Assessment in the BioMAP Diversity Plus: 4H Assay (AID 2283027); conditions: primary human endothelial cells (HUVEC);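 further: cells exposed to compound for 24 h before staining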;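 on AC50: curves fitted both ways versus DMSO so AC50 may be loss or gain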
In short: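 Cytotoxicity readout: sulforhodamine B (0.1%) staining of total protein after 10% TCA fixation, measured at 560 nm in human umbilical vein endothelium at 24 h. DMSO set the baseline; fitting was bidirectional.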

[15] = BSK_BE3C_SRB: Viability Assessment in the BioMAP Diversity Plus: BE3C Assay (AID 2283028); conditions: primary human bronchial epithelial cells;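 on AC50: fitted both ways so AC50 may mark signal gain or loss versus DMSO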
In short: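 Overt cytotoxicity was assessed as total protein in confluent human primary bronchial epithelial cultures 24 h after chemical addition, using 0.1% sulforhodamine B staining read at 560 nm.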

[16] = read-out: Thrombomodulin, THBD (gene 7056); experiment: BSK_3C_Thrombomodulin: BioMAP Diversity Plus: 3C Assay for Thrombomodulin Biomarker Activity (AID 2283029); conditions: primary human endothelial cells (HUVEC); actives raise or lower the signal
In short: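 HUVEC, 3C conditions; compound 24 h; thrombomodulin by ELISA; bidirectional curve fit vs DMSO baseline; parallel SRB total-protein staining for cytotoxicity.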

[17] = read-out: Urokinase-type plasminogen activator receptor (uPAR), PLAUR (gene 5329); experiment: BSK_4H_uPAR: BioMAP Diversity Plus: 4H Assay for Urokinase-type plasminogen activator receptor (uPAR) Biomarker Activity (AID 2283030); conditions: primary human endothelial cells (HUVEC); actives raise or lower the signal
In short: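 Chemicals are dosed onto human vascular endothelial primary cells (umbilical vein). After 24 h, uPAR is read by ELISA. Gain or loss of signal is fitted relative to DMSO.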

[18] = biological target: human RAR-related Orphan Receptor gamma (RORg), RORC (gene 6097) (UniProt P51449); experiment: ATG_RORg_TRANS: Attagene TRANS-FACTORIAL HepG2 Assay for human RAR-related Orphan Receptor gamma (RORg) (AID 2283011; active means hit-call score of the fitted dose curve at least 0.9, where 1 is the maximum)
In short: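 Activity is scored as increase in GAL4-UAS reporter mRNA over DMSO, detected by fluorescent RT-PCR and capillary electrophoresis in HepG2 cells transiently expressing a RORg-Gal4 chimera, 24 h after dosing.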

[19] = biological target: Retinoic acid receptor RXR-alpha (Homo sapiens) (UniProt P19793); experiment: ATG_RXRa_TRANS: Attagene TRANS-FACTORIAL HepG2 Assay for human Retinoid X Receptor alpha (RXRa) (AID 2283012; active means hit-call score of the fitted dose curve at least 0.9, where 1 is the maximum)
In short: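 Read-out: fluorescent reporter-transcript fragments quantified by capillary electrophoresis after RT-PCR. Transiently transfected HepG2 cells carrying GAL4-UAS reporters and NR-GAL4 chimeras were exposed to chemical for 24 h; activity scored as increase over DMSO.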

[20] = biological target: human Retinoid X Receptor beta (RXRb), RXRB (gene 6257) (UniProt P28702); experiment: ATG_RXRb_TRANS: Attagene TRANS-FACTORIAL HepG2 Assay for human Retinoid X Receptor beta (RXRb) (AID 2283013; active means hit-call score of the fitted dose curve at least 0.9, where 1 is the maximum)
In short: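 Read-out: reporter mRNA induction via RT-PCR plus capillary electrophoresis fluorescence, analysed as signal increase relative to DMSO. Cells were human HepG2, transiently transfected with GAL4-UAS reporter constructs and chimeric receptor-Gal4 fusions, dosed for 24 h.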

Measured: AC50

E-selectin (Homo sapiens), sequence (P16581 whole entry, looked up): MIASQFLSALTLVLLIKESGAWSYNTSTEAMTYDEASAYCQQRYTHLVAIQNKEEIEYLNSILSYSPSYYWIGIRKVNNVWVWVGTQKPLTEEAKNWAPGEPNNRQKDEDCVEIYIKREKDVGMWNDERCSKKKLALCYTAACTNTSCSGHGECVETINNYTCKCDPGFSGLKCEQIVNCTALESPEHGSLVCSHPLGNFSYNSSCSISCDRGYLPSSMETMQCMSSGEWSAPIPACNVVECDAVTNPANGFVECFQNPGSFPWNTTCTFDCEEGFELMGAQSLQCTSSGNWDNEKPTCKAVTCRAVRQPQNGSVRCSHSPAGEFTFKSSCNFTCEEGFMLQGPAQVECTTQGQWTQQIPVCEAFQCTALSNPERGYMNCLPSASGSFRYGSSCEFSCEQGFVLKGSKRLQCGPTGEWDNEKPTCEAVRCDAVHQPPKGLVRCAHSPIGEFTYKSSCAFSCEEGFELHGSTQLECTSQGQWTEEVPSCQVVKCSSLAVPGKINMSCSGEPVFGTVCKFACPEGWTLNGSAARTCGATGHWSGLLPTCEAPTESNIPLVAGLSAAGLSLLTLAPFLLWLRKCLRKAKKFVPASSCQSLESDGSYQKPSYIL
human Retinoid X Receptor beta (RXRb), RXRB (gene 6257), sequence (P28702 whole entry, looked up, the tested form may be a part): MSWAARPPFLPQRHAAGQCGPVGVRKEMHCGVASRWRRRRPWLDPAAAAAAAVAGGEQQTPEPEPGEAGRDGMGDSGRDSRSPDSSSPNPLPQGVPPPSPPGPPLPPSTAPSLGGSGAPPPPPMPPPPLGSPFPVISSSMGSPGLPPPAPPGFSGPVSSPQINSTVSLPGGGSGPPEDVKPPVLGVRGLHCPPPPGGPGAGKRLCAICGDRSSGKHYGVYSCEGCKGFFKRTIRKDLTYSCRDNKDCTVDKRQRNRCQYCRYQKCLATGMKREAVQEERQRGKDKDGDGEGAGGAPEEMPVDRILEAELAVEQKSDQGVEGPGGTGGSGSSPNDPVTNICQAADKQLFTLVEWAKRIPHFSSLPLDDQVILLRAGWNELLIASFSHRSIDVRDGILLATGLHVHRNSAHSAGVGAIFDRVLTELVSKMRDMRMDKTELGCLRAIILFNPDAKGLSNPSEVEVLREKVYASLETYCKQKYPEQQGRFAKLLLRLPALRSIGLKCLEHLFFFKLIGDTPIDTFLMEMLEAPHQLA
human RAR-related Orphan Receptor beta (RORb), RORB (gene 6096), sequence (Q92753 whole entry, looked up, the tested form may be a part): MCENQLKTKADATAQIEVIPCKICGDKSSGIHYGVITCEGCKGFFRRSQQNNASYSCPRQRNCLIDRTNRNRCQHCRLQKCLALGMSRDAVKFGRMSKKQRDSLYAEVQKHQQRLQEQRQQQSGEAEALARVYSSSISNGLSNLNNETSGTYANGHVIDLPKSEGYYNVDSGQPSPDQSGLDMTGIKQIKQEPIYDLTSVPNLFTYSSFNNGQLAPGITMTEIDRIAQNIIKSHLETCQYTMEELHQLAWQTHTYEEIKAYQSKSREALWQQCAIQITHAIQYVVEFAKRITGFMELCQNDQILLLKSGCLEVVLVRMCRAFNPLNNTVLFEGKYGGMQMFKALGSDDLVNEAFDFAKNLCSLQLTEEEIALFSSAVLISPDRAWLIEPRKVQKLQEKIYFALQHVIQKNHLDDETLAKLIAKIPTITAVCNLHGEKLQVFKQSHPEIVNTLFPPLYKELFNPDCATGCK
Retinoic acid receptor RXR-alpha (Homo sapiens), sequence (P19793 whole entry, looked up, the tested form may be a part): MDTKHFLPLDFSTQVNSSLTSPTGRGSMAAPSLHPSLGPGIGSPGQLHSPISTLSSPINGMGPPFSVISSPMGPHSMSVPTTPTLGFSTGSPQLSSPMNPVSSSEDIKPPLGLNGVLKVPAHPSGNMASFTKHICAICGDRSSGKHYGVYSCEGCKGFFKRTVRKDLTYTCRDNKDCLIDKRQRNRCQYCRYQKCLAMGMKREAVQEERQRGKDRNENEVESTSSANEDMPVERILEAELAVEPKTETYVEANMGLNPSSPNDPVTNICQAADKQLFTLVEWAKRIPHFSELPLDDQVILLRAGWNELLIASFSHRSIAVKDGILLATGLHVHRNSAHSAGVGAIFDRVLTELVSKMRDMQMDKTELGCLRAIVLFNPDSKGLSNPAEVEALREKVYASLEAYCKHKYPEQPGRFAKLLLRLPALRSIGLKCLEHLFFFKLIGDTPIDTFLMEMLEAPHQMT
human RAR-related Orphan Receptor gamma (RORg), RORC (gene 6097), sequence (P51449 whole entry, looked up, the tested form may be a part): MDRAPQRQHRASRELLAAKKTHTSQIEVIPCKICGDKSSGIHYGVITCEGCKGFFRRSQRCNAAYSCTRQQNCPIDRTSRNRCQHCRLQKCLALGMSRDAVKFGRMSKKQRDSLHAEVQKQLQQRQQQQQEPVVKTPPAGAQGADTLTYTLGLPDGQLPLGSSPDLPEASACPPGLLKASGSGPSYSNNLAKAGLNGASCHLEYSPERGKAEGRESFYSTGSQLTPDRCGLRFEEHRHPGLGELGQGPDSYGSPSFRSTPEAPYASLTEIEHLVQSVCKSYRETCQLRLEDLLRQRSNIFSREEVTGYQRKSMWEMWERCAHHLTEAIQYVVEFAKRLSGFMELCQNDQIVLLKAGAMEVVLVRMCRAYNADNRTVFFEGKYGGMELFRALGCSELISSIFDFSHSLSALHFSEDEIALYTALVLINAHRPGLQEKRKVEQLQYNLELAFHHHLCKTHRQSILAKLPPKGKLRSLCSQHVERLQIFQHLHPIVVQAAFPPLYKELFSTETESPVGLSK
human Vitamin D Receptor (VDR), VDR (gene 7421), sequence (P11473 whole entry, looked up, the tested form may be a part): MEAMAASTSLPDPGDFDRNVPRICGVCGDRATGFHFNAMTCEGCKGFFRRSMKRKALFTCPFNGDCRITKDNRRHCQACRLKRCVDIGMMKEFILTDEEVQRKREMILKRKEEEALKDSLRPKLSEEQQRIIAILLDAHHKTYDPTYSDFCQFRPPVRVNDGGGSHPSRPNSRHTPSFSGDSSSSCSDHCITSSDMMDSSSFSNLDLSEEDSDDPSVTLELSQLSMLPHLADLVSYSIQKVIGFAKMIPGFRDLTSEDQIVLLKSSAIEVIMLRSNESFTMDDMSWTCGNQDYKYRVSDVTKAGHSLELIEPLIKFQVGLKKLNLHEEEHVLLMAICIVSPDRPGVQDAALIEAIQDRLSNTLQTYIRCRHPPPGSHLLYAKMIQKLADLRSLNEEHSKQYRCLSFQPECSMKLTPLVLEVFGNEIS

CCOP(=O)(SC(C)CC)N1CCSC1=O (centres undefined)
not listed: [18] | [19] | [20]
inactive: all other assays above

CCOP(=S)(OCC)Oc1ccc2c(C)c(Cl)c(=O)oc2c1
active: [15] 20 µM | [16] 6.69 µM
not listed: [7] | [9] | [20]
inactive: all other assays above

Cc1nn(-c2cc(NS(C)(=O)=O)c(Cl)cc2Cl)c(=O)n1C(F)F
not listed: [7] | [20]
inactive: all other assays above

C#CC(C)(C)NC(=O)c1cc(Cl)cc(Cl)c1
active: [6] 19.1 µM | [12] 3.25 µM
not listed: [7] | [9]
inactive: all other assays above

CC(=NC#N)N(C)Cc1ccc(Cl)nc1
active: [14] 7.17 µM
not listed: [7]
inactive: all other assays above

CCCSP(=O)(OCC)SCCC
not listed: [7] | [18]
inactive: all other assays above

CNC(=O)ON=C(SC)C(=O)N(C)C
active: [12] 39 µM
not listed: [7] | [9] | [10] | [18] | [19]
inactive: all other assays above

CCOP(=O)(NC(C)C)Oc1ccc(SC)c(C)c1 (centres undefined)
not listed: [7] | [9] | [10]
inactive: all other assays above

COP(=O)(OC)SCn1c(=O)oc2cc(Cl)cnc21
active: [2] 20 µM | [6] 25.1 µM | [7] 11.3 µM | [12] 39 µM | [13] 17.5 µM
not listed: [10]
inactive: all other assays above

CCNc1nc(Cl)nc(NC(C)(C)C#N)n1
not listed: [1] | [9] | [10]
inactive: all other assays above

CCOP(=S)(OCC)OC(Cl)C(Cl)(Cl)Cl (centres undefined)
active: [2] 14.7 µM | [6] 12.2 µM | [12] 39.8 µM | [13] 29.4 µM | [14] 12.4 µM
not listed: [9] | [10] | [18]
inactive: all other assays above

CN1COCN(Cc2cnc(Cl)s2)C1=N[N+](=O)[O-]
not listed: [1] | [10]
inactive: all other assays above

CC(C1CC1)C(O)(Cn1cncn1)c1ccc(Cl)cc1 (centres undefined)
not listed: [9]
inactive: all other assays above
